Among the data in PubChem BioAssay are inhibition values, retold here.

Values without a mark were called inactive. The rule behind the calls is not given here.

Chain of Pantothenate synthetase (Mycobacterium tuberculosis (strain ATCC 25618 / H37Rv)) (P9WIL5 whole entry, looked up): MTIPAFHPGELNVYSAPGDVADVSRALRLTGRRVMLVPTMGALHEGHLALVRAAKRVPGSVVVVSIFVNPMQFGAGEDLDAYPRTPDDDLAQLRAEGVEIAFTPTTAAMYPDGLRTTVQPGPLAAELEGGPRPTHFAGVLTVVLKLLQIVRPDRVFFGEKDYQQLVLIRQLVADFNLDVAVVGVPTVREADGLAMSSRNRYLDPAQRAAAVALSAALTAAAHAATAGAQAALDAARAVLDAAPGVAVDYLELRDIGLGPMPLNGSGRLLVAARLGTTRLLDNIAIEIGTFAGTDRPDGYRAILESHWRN

This assay concerns the target Pantothenate synthetase (Mycobacterium tuberculosis (strain ATCC 25618 / H37Rv)) (UniProt P9WIL5). As to the kind of experiment: Recombinant Mtb pantothenate synthetase (PanC) inhibitors, coupled enzyme, confirmatory (AID 375).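 Note: 0% = full reaction with vehicle and 100% = no enzyme background.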 As to conditions: coupled enzyme assay; at 10 µM, hits give high values.
As usually defined, the inhibition is the relative decrease from the control value, in per cent. As for `CCn1c(C(Cc2ccccc2)NC(=O)COC)nc2ccccc21` (centres undefined), the inhibition was 0%.

With `Cc1ccc(-c2[nH]nc3c2C(c2ccc(OC(=O)N4CCOCC4)cc2)C(C#N)=C(N)O3)cc1` (centres undefined), the inhibition is 2%.

In the case of `COc1cc(S(=O)(=O)NC2CCCCC2)ccc1Cl`, the inhibition is 1%.

In the case of `CCC(C)Nc1nc2c(c(=O)n(C)c(=O)n2C)n1Cc1ccc(F)cc1` (centres undefined), the inhibition is 3%.

Consider `CCN(CC)c1ccc2c(c1)C(=O)N(C)C2=O`, for which the inhibition was 7%.

With `CCn1c(CSc2nnc(-c3cccnc3)n2-c2ccccc2C)nc2cc(C(=O)O)ccc21`, the inhibition is 0%.

On to `CCOc1ccc2ccccc2c1C(=O)N1CCN(c2ccccc2)CC1`, for which the inhibition was 9%.

Take `Cc1cc(C(=O)NCc2ccc(S(N)(=O)=O)cc2)cs1`: the inhibition was 16%.

With `O=C(NCc1ccc(F)cc1)c1cc(-c2ccco2)on1`, the inhibition was 6%.

In the case of `COc1ccc(N(CC(=O)N2CCN(Cc3ccc4c(c3)OCO4)CC2)S(C)(=O)=O)cc1OC`, the inhibition was 5%.

Turning to `CC(=O)NC(Cc1c[nH]c2ccccc12)C(=O)OCC(=O)Nc1cc(C)on1` (centres undefined), the inhibition is 0%.

Consider `Cc1ccccc1CS(=O)(=O)CCC(=O)N1CCN(c2ccc(N3CCOCC3)nn2)CC1`, for which the inhibition was 9%.

Regarding `CCOc1ccccc1C1CC(=O)Nc2cc3c(cc21)OCO3` (centres undefined), the inhibition was 0%.

`Cc1ccc2c(c1)-c1c(cnn1CC(=O)NC(C)CCc1ccco1)CO2` (centres undefined): the inhibition was 0%.

Take `CC(=O)c1cccc(NS(=O)(=O)c2ccc3c(c2)oc(=O)n3C)c1`: the inhibition was 0%.

Take `CCOC(=O)N1CCC(NC(=O)Cn2cc3c(n2)CCC(C)C3)CC1` (centres undefined): the inhibition is 0%.

In the case of `CCc1nnc2n1N=C(c1ccc(-c3ccc(Cl)cc3Cl)o1)CS2`, the inhibition was 3%.

On to `CCCCOc1cccc(NC(=O)CSc2nccn2C)c1`, for which the inhibition was 2%.

In the case of `CCOC(=O)c1ccccc1NC(=O)CSc1nc2c(c(=O)n(C)c(=O)n2C)n1C`, the inhibition was 0%.

As for `COc1cccc(CN(C)CC(=O)NC(=O)NCc2ccco2)c1`, the inhibition was 0%.

With `COc1ccc(C(=O)c2ccccc2)c(O)c1`, the inhibition is 1%.

For the compound `Cc1ccc(-c2noc(CCC(=O)N3CCN(c4cccc(C(F)(F)F)c4)CC3)n2)cc1`, the inhibition is 0%.

Consider `CCOC(=O)c1nnn(CC(=O)Nc2cccc(OC)c2)c1C(=O)OCC`, for which the inhibition was 9%.

Regarding `C(=C\c1ccccc1)/CN1CCN(Cc2ccc3c(c2)OCCO3)CC1`, the inhibition is 1%.

As for `CCCSc1nnc(N2C(=O)CC(c3ccsc3)C3=C2CCCC3=O)s1` (centres undefined), the inhibition was 0%.

As to `CCOC(=O)C(NCc1ccccc1OC)(NC(C)=O)C(F)(F)F` (centres undefined), the inhibition was 0%.

As for `Cc1ccc(C)c2[nH]c(=O)c(CCNC(=O)CC(C)(C)C)cc12`, the inhibition was 4%.

Take `c1ccc2c(c1)nc(NC1CCCCC1)c1nncn12`: the inhibition is 0%.

`O=C(Nc1ccc(N2CCOCC2)cc1)Nc1ccc2nc(-c3ccco3)c(-c3ccco3)nc2c1`: the inhibition is 4%.

Consider `CCCNC(=O)NC1C(NC(=O)NCCC)N(C)C(=O)N1C` (centres undefined), for which the inhibition is 5%.

Turning to `CCCNC(=O)C1=C(C)C(=O)OC12CCC(C)CC2` (centres undefined), the inhibition is 0%.

For `CCOC(=O)C1=C(C)N=C2SC(C)C(=O)N2C1c1cccc(F)c1` (centres undefined), the inhibition is 0%.

Regarding `Cc1c(O)c(CN2CCCCC2)cc2c3c(c(=O)oc12)CCC3`, the inhibition is 2%.

For the compound `CC(C)CN(C(=O)c1ccc(=O)n(C)n1)c1nc2ccccc2s1`, the inhibition is 0%.

In the case of `CCOC(=O)/C=C1\SCC(=O)N1Cc1nnc(-c2ccccc2Br)o1`, the inhibition was 0%.

With `Cc1ncc([N+](=O)[O-])n1CC(O)CCl` (centres undefined), the inhibition is 0%.

With `O=C1CCCC(O)=C1C=Nc1ccc2c(c1)oc1ccccc12`, the inhibition is 3%.

On to `O=c1c2nnn(Cc3ccccc3)c2ncn1-c1ccccc1`, for which the inhibition is 0%.

As to `O=C(O)CCC(=O)c1c[nH]c2ccccc12`, the inhibition was 3%.
